Source: PubChem BioAssay (Tox21)
“And” between values parts separate entries of the source, which are not always exact repeats. Equal values may be shown once. A number with no mark means an inactive call. Results filed as inconclusive are left out. Entries that show only a call come without a potency. The source made the active and inactive calls. Unless noted, calls come from the whole dose curve; as a rule, active = well fitted curve in the direction sought with a large enough effect in the repeat runs; inconclusive = weak or mixed curves; inactive = no such curve, though single readings can be large; an effect the other way counts as inactive or inconclusive.

Key:
[1] = A CellTox Green Cytotoxicity Assay to monitor cytotoxicity in HepG2 cells - 0 hour (AID 1224882); note: nearly all actives have a fitted effect of over 35% in size
Summary of the method: (§1)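 HepG2 cells were seeded together with the CellTox Green dye at 600 cells/well, left 5 h at 37 C/5% CO2, then given compounds in DMSO. Fluorescence from dye bound to dead-cell DNA was read repeatedly over 40 h of treatment at 37 C.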

[2] = A CellTox Green Cytotoxicity Assay to monitor cytotoxicity in HepG2 cells - 32 hour (AID 1224883); note: nearly all actives have a fitted effect of over 50% in size; note: potency is the fitted concentration of half-maximal effect
Summary of the method: as §1

[3] = qHTS RealTime-Glo MT Cell Viability Assay in HEK293 cells - 24 hour (AID 1224886); note: top concentration of the series differs between compounds; nearly all actives have a fitted effect of over 50% in size
Summary of the method: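 Assay medium contained NanoLuc luciferase plus cell-permeant prosubstrate, added with HEK293 cells at 600 cells/well. After 5 h at 37 C/5% CO2 compounds were added; plates stayed at 37 C for 40 h with serial luminescence reads.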

[4] = qHTS RealTime-Glo MT Cell Viability Assay in HEK293 cells - 8 hour (AID 1224887); note: top concentration of the series differs between compounds; nearly all actives have a fitted effect of over 50% in size
Summary of the method: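 HEK293 cells mixed with RealTime-Glo reagents (NanoLuc plus cell-permeant prosubstrate) at 600 cells/well, preincubated 5 h at 37 C/5% CO2, then given 23 nL compound in DMSO. Nonlytic luminescence from viable cells was read at 0, 8, 16, 24, 32 and 40 h.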

[5] = qHTS RealTime-Glo MT Cell Viability Assay in HepG2 cells - 0 hour (AID 1224889); note: nearly all actives have a fitted effect of over 50% in size
Summary of the method: (§2)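 qHTS, HepG2, 600 cells/well, RealTime-Glo (NanoLuc + prosubstrate) added with cells; 5 h preincubation; DMSO compound addition; 37 C; luminescence at 0/8/16/24/32/40 h.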

[6] = A CellTox Green Cytotoxicity Assay to monitor cytotoxicity in HepG2 cells - 8 hour (AID 1224890); note: nearly all actives have a fitted effect of over 45% in size
Summary of the method: as §1

[7] = qHTS assay to identify small molecule antagonists of the estrogen receptor alpha (ER-alpha) signaling pathway using the BG1 cell line in the presence of 0.1 nM 17-beta-estradiol - cell viability counter screen (AID 1259241); note: nearly all actives have a fitted effect of over 40% in size
Summary of the method: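 Cells were plated and left 24 hr, compounds in DMSO were pinned in, 17beta-estradiol was added to 0.1 nM final, and after 22 hr CellTiter-Fluor reagent was added for 30 min before fluorescence was read.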

[8] = qHTS assay to identify small molecule antagonists of the androgen receptor (AR) signaling pathway using the MDA cell line in the presence of 0.5 nM R1881 - cell viability counter screen (AID 1259242); note: nearly all actives have a fitted effect of over 45% in size; note: potency is the fitted concentration of half-maximal effect
Summary of the method: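 MDA-kb2 cells (human breast carcinoma, stably carrying MMTV-luciferase reporter) were exposed to compounds with 0.5 nM R1881 (final) for 16 hr at 37C, 0% CO2; viability then read as live-cell protease fluorescence (CellTiter-Fluor, 30 min) in the same wells.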

[9] = qHTS assay to identify small molecule HDAC inhibitors (AID 1259364); note: top concentration of the series differs between compounds; nearly all actives have a fitted effect of over 45% in size
Summary of the method: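 Wild-type HCT-116 cells were plated overnight, exposed to compounds for 2 h at 37 °C, then given HDAC-Glo class I/II luminogenic reagent for 30 min at room temperature before luminescence was read.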

[10] = qHTS assay to identify small molecule HDAC inhibitors - cell viability counter screen (AID 1259365)
Summary of the method: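 Counter screen in wild-type HCT-116 cells: compounds dissolved in DMSO are pin-transferred onto overnight-plated cells and left 2hr at 37C. ATP-based CellTiter-Glo luminescence then measures viable cells.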

[11] = qHTS assay to identify small molecule agonists of the sonic hedgehog signaling (Shh) pathway - cell viability counter screen (AID 1259366); note: nearly all actives have a fitted effect of over 50% in size; note: potency is the fitted concentration of half-maximal effect
Summary of the method: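 Cells are plated at 2,000 per well and left 4hr at 37C, 5% CO2 before compound addition. After 23hr of treatment, CellTiter-Fluor reagent is added for 1hr at 37C and fluorescence is measured.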

[12] = qHTS assay to identify small molecule antagonists of the sonic hedgehog signaling (Shh) pathway - cell viability counter screen (AID 1259367); note: nearly all actives have a fitted effect of over 55% in size; note: potency is the fitted concentration of half-maximal effect
Summary of the method: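 Seed 3T3 Gli1-Luc cells at 2,000 per well; incubate 4 hr; add compound in DMSO, then conditioned medium; incubate at 37C with 5% CO2; add CellTiter-Fluor after 23 hr; read fluorescence 1 hr later.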

[13] = qHTS assay to identify small molecule agonists of the sonic hedgehog signaling (Shh) pathway (AID 1259368; calls by dose curve; note: series mostly up to about 92 µM; nearly all actives have a fitted effect of over 15% in size)
Summary of the method: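 NIH/3T3-derived 3T3Gli1-Luc cells carrying a stably integrated Gli1 response element–firefly luciferase reporter were plated, left 4 hr at 37 C, then given compounds in DMSO for 24 hr. Luminescence was read 30 min after adding luciferase reagent.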

[14] = qHTS assay to identify small molecule antagonists of the sonic hedgehog signaling (Shh) pathway (AID 1259369; calls by dose curve; note: nearly all actives have a fitted effect of over 45% in size; note: potency is the fitted concentration of half-maximal effect)
Summary of the method: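 NIH/3T3-derived 3T3Gli1-Luc cells with stably integrated Gli1-Luc reporter were preincubated 4hr at 37 C, then given compounds in DMSO plus Shh conditioned medium and incubated 24hr. Firefly luciferase luminescence read after 30min reagent at room temperature.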

[15] = qHTS RealTime-Glo MT Cell Viability Assay in HepG2 cells - 16 hour (AID 1224885); note: nearly all actives have a fitted effect of over 50% in size
Summary of the method: as §2

[16] = target: Estrogen receptor (Homo sapiens) (UniProt P03372); test: qHTS assay to identify small molecule antagonists of the estrogen receptor alpha (ER-alpha) signaling pathway using the BG1 cell line in the presence of 0.1 nM 17-beta-estradiol (AID 1259244); note: nearly all actives have a fitted effect of over 50% in size
Summary of the method: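 VM7Luc4E2 cells (endogenous full-length ER-alpha, stable 4xERE-luciferase) were grown 5 days in phenol red-free medium with charcoal-stripped FBS, then exposed 22 h at 37C to compounds plus 0.1 nM (final) 17beta-estradiol; ONE-Glo luminescence read-out.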

[17] = qHTS assay to identify small molecule phospholipidosis (PLD) inducers (AID 1259344; active = well fitted curve in the direction sought with a large enough effect; an effect the other way counts as inactive or inconclusive; note: potency is the fitted concentration of half-maximal effect)
Summary of the method: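 Quantitative HTS in HepG2: compound plus LipidTOX Red dye for 24 h, paraformaldehyde fixation with Hoechst 33342, widefield high-content imaging; amiodarone as positive and DMSO as negative control.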

[18] = A CellTox Green Cytotoxicity Assay to monitor cytotoxicity in HEK293 cells - 16 hour (AID 1224888); note: nearly all actives have a fitted effect of over 35% in size; note: potency is the fitted concentration of half-maximal effect
Summary of the method: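 HEK293 cells premixed with CellTox Green dye were seeded at 600 cells/well and left 5 h at 37 C/5% CO2 before pin transfer of 23 nL compound in DMSO. Fluorescence from dye bound to dead-cell DNA was read during 40 h treatment.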

Estrogen receptor (Homo sapiens), sequence (P03372 whole entry, looked up): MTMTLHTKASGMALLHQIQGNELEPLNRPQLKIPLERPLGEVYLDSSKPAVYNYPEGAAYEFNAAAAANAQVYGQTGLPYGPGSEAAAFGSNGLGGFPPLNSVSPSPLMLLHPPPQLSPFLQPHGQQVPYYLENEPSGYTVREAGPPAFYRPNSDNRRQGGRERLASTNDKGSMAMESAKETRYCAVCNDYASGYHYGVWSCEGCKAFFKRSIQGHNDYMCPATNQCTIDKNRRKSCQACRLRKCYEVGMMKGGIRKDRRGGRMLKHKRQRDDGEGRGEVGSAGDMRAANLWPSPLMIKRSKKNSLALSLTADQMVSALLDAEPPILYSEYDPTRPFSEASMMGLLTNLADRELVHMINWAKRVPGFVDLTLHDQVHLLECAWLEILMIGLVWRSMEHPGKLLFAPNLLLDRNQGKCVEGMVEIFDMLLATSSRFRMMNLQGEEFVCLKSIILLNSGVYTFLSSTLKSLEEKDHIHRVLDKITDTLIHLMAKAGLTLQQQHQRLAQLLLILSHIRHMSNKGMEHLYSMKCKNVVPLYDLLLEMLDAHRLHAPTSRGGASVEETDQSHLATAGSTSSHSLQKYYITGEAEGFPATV

## C[N+]1([O-])CCOCC1
[1]
  Potency: inactive
[2]
  Potency: inactive
[3]
  Potency: inactive
[4]
  Potency: inactive
[5]
  Potency: inactive
[6]
  Potency: inactive
[7]
  Potency: inactive
[8]
  Potency: inactive
[9]
  Potency: inactive
[10]
  Potency: inactive
[11]
  Potency: inactive
[12]
  Potency: inactive
[13]
  Potency: inactive
[14]
  Potency: inactive

## CC(C)CCOC(=O)c1ccc(N(C)C)cc1
[1]
  Potency: inactive
[2]
  Potency: inactive
[15]
  Potency: inactive
[3]
  Potency: inactive
[4]
  Potency: inactive
[5]
  Potency: inactive
[6]
  Potency: inactive
[7]
  Potency: inactive
[8]
  Potency: inactive
[16]
  Potency: inactive
[17]
  Potency: inactive
[12]
  Potency: inactive
[13]
  Potency: inactive
[14]
  Potency: inactive

## CC(C)C(=O)c1c(C(C)C)nn2ccccc12
[1]
  Potency: inactive
[2]
  Potency: inactive
[15]
  Potency: inactive
[4]
  Potency: inactive
[18]
  Potency: inactive
[5]
  Potency: inactive
[6]
  Potency: inactive
[8]
  Potency: inactive
[17]
  PLD induction: -2.74% [at 7.66 µM]
[9]
  Potency: inactive
[10]
  Potency: inactive
[11]
  Potency: inactive
[12]
  Potency: inactive
[13]
  Potency: inactive

## CNCCC(Oc1ccc(C(F)(F)F)cc1)c1ccccc1 (centres undefined)
[1]
  Potency: inactive
[2]
  Potency: 48.4 µM (active) and 16.9 µM (active)
[18]
  Potency: 23.9 µM (active)
[7]
  Potency: inactive
[8]
  Potency: 29.8 µM (active)
[17]
  Potency: 10 µM (active)
[9]
  Potency: inactive
[11]
  Potency: 60.3 µM (active) and 29.8 µM (active)
[12]
  Potency: 26.9 µM (active) and 29.8 µM (active)
[13]
  Potency: inactive
[14]
  Potency: 15.2 µM (active)

## CCCCC/C=C/CC1CC(=O)OC1=O (centres undefined)
[1]
  Potency: inactive
[2]
  Potency: inactive
[15]
  Potency: inactive
[3]
  Potency: inactive
[4]
  Potency: inactive
[5]
  Potency: inactive
[6]
  Potency: inactive
[8]
  Potency: inactive
[16]
  Potency: inactive
[9]
  Potency: inactive
[10]
  Potency: inactive
[12]
  Potency: inactive
[13]
  Potency: inactive
[14]
  Potency: inactive

## CCC(C)(C)C(=O)O[C@H]1C[C@@H](C)C=C2C=C[C@H](C)[C@H](CC[C@@H]3C[C@@H](O)CC(=O)O3)[C@H]21
[1]
  Potency: inactive
[2]
  Potency: 38.9 µM (active) and 9.52 µM (active)
[6]
  Potency: inactive
[7]
  Potency: inactive
[8]
  Potency: inactive
[16]
  Potency: inactive
[17]
  Potency: inactive
[10]
  Potency: inactive
[11]
  Potency: inactive
[12]
  Potency: inactive
[13]
  Potency: inactive

## C=CS(=O)(=O)O
[1]
  Potency: inactive
[2]
  Potency: inactive
[15]
  Potency: inactive
[3]
  Potency: inactive
[4]
  Potency: inactive
[18]
  Potency: inactive
[8]
  Potency: inactive
[16]
  Potency: inactive
[17]
  Potency: inactive
[9]
  Potency: inactive
[11]
  Potency: inactive
[12]
  Potency: inactive
[13]
  Potency: inactive
[14]
  Potency: inactive

## O=C(O)CCc1ccccc1
[1]
  Potency: inactive
[2]
  Potency: inactive
[4]
  Potency: inactive
[18]
  Potency: inactive
[5]
  Potency: inactive
[8]
  Potency: inactive
[9]
  Potency: inactive
[10]
  Potency: inactive
[11]
  Potency: inactive
[12]
  Potency: inactive
[13]
  Potency: inactive
[14]
  Potency: inactive
